The list is not random: actives were taken first. Their share in the collection is about 12%.
BAZ2B inh – qHTS Assay for Inhibitors of BAZ2B; Bromodomain adjacent to zinc finger domain protein 2B (Homo sapiens), Q9UIF8; AlphaScreen BAZ2B-H3K14Ac peptide displacement; Potency, µM (series often up to 114 µM), usual class: inhibitors; 4.4% of 360,000 active; AID 504333, 2011; note: nearly all actives have a fitted effect of over 60% in size
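Compounds, titrated to a top concentration of 110 uM, were incubated 30 min at room temperature with preformed BAZ2B/acetyl-K14 H3 peptide complex (50 nM each). Proximity signal was measured by AlphaScreen after 20 min with beads.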
L3MBTL1 block – qHTS Assay for the Inhibitors of L3MBTL1; Lethal(3)malignant brain tumor-like protein 1 (Homo sapiens), Q9Y468; AlphaScreen L3MBTL1–H3K9me1 peptide binding; Potency, µM (doses to about 57.1 µM), actives largely listed as inhibitors; 0.66% of 230,000 active; note: nearly all actives have a fitted effect of over 60% in size
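Displacement of a biotinylated histone H3(1-15) peptide monomethylated at Lys9 (75 nM) from L3MBTL1 (50 nM) was measured by AlphaScreen after a 30 min room-temperature compound incubation; cefsulodin titration served as intraplate control.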
JMJD2A Tudor – qHTS Assay for Inhibitors of JMJD2A-Tudor Domain; Lysine-specific demethylase 4A (Homo sapiens), O75164; AlphaScreen JMJD2A-Tudor / H3K4me3 peptide binding; Potency, µM (series often up to 114 µM), most hits filed as inhibitors; 4.4% of 390,000 active; note: nearly all actives have a fitted effect of over 50% in size
Target sequence (O75164 whole entry, looked up, the tested form may be a part): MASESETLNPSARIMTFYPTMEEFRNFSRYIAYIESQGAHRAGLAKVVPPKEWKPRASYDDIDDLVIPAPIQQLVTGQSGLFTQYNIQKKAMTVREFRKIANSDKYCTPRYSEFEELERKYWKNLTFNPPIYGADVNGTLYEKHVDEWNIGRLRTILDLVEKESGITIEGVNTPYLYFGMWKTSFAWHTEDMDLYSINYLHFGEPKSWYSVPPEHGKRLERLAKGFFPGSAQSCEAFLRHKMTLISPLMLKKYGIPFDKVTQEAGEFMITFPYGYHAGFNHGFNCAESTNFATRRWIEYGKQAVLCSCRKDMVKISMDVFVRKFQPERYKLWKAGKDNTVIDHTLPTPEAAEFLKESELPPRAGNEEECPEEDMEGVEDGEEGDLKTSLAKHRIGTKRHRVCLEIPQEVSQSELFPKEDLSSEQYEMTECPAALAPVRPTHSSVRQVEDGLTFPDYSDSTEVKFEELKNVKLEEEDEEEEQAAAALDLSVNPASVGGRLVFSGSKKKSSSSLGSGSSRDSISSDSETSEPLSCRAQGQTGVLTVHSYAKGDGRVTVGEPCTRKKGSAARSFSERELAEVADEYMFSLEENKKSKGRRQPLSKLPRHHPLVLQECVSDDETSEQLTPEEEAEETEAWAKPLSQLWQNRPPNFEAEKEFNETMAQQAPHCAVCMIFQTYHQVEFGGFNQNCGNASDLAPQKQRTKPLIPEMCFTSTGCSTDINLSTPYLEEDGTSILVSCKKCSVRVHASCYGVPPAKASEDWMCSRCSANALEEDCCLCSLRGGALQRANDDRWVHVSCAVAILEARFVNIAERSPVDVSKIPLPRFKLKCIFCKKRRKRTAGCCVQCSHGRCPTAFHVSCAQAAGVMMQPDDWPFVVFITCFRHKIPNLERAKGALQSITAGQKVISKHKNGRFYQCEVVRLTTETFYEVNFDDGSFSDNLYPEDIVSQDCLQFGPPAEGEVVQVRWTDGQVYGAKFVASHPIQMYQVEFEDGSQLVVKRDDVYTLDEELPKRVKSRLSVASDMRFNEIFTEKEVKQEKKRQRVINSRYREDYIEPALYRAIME
Sfp PPTase inh – qHTS Assay for Inhibitors of Bacillus subtilis Sfp phosphopantetheinyl transferase (PPTase); 4'-phosphopantetheinyl transferase ffp (Bacillus subtilis), Q9F4F7; Biochemical Sfp PPTase activity, qHTS; Potency, µM, most hits filed as inhibitors; 3.5% of 310,000 active;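 note: the enzyme is Sfp with the accession as filed and its product quenches rhodamine fluorescence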
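Reaction rates are the 30-min fluorescence difference (ex 525, em 598 nm) in wells containing 15 nM Sfp, 5 uM rhodamine-CoA and 12.5 uM BHQ-2-YbbR at pH 7.6 with 10 mM MgCl2.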
G9a inh – qHTS Assay for Inhibitors of Histone Lysine Methyltransferase G9a. Potency, µM (top dose mostly 102 µM), most hits filed as inhibitors. 8.8% of 350,000 active. Histone-lysine N-methyltransferase EHMT2 (Homo sapiens), Q96KQ7. G9a H3K9 monomethylation, AlphaScreen, 2 h; note: nearly all actives have a fitted effect of over 75% in size
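AlphaScreen read-out: biotin-H3K9 peptide (500 nM) methylation by 20 nM enzyme with 20 uM SAM, 2 h at room temperature after 15 min compound preincubation; anti-monomethyl H3K9 antibody plus donor/acceptor beads, 10 min dark.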
HP1b chromo inh – HTS for Inhibitors of HP1-beta Chromodomain Interactions with Methylated Histone Tails; AlphaScreen HP1-beta / biotin-H3K9me3 peptide binding; AID 540317, 2011; Chromobox protein homolog 1 (Homo sapiens), P83916; 0.56% of 390,000 active; Potency, µM (series often up to 114 µM), hits mostly inhibitors; note: nearly all actives have a fitted effect of over 70% in size
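AlphaScreen: HP1-beta (50 nM) preformed 30 min with biotin-H3(1-18)K9me3 peptide (50 nM) in PBS pH 7.4, 0.01% Tween-20. Compound added for 30 min at RT, then streptavidin donor/nickel chelate acceptor beads (10 ug/mL) for 30 min.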
Of the large screens only hits and unclear results are named; the others gave an inactive call; ! = a repeat was not active. Calls come from the whole dose curve; as a rule, active = well fitted curve in the direction sought with a large enough effect; inconclusive = small, poorly fitted or top-dose-only effect, or another doubt; inactive = no such curve, though single readings can be large; an effect the other way counts as inactive or inconclusive.

Cc1ccc(OCC(=O)Nc2cc(C(=O)O)cc(C(=O)O)c2)cc1C	JMJD2A Tudor 8.9µM, Sfp PPTase inh inconclusive, G9a inh inconclusive (no result: L3MBTL1 block)
Cc1cc(C)n(-c2ccc(Oc3ccccc3)c(S(=O)(=O)O)c2)n1	JMJD2A Tudor 89.1µM, G9a inh inconclusive (no result: L3MBTL1 block)
CC(=O)c1ccc(OCC(O)CN(C)Cc2cccs2)cc1 (centres undefined)	BAZ2B inh 50µM, JMJD2A Tudor 7.9µM, Sfp PPTase inh 56µM, G9a inh 3.5µM, HP1b chromo inh inconclusive
COc1cc2c(cc1NS(=O)(=O)c1cccc(C#N)c1)n(C)c(=O)n2C	BAZ2B inh 79.4µM, G9a inh 10µM (no result: L3MBTL1 block, Sfp PPTase inh)
CC(C)Cn1cc(NC(=O)NCc2ccc(Cl)cc2)c2ccccc2c1=O	JMJD2A Tudor 40µM, G9a inh inconclusive (no result: L3MBTL1 block, Sfp PPTase inh)
CCc1c(C)[nH]n(-c2ccc(Oc3ccccc3)c(S(=O)(=O)O)c2)c1=O	L3MBTL1 block inconclusive, JMJD2A Tudor 56.2µM, G9a inh inconclusive (no result: BAZ2B inh)
C=CCNC(=S)Nc1cccc2ccccc12	Sfp PPTase inh 79µM, G9a inh 45µM
CCOC(=O)c1ccc(NC(=O)CSc2cc(-c3ccccc3)nc(C)n2)cc1	none (no result: L3MBTL1 block, Sfp PPTase inh)
Oc1ccccc1/C=N/Nc1ccccc1	G9a inh 8.91µM
COc1ccc2c(c1)c1c(c(=O)n(Cc3ccccc3)c(=O)n1CC(=O)Nc1ccccc1OC)n2C	none (no result: L3MBTL1 block, Sfp PPTase inh)
O=C(N/N=C/c1ccc(Cl)cc1Cl)c1cccc(F)c1	Sfp PPTase inh 20µM
C/C(=N\Nc1cccc(Cl)c1)C1(C)N(O)C(C)(C)C(c2ccco2)=[N+]1[O-] (centres undefined)	G9a inh 44.7µM
COc1ccc(OC)c2sc(N(CCN(C)C)C(=O)/C=C/c3cccs3)nc12	JMJD2A Tudor inconclusive (no result: L3MBTL1 block, G9a inh)
COc1cccc(Nc2c(Nc3cccc(OC)c3)c(=O)c2=O)c1	BAZ2B inh inconclusive (no result: L3MBTL1 block)
COc1ccccc1OC(C)C(=O)NCC1(N2CCOCC2)CCCCC1 (centres undefined)	none (no result: L3MBTL1 block, Sfp PPTase inh)
N#Cc1ccc(C(=O)Nc2nnc(-c3cccs3)o2)cc1	BAZ2B inh 50µM, JMJD2A Tudor 56µM (no result: G9a inh)
O=C(Cc1ccc(Cl)cc1)NN1C(=O)c2ccccc2C1=O	none
Cc1n[nH]c(C)c1NC(=O)CN1CCN(S(=O)(=O)c2ccc(C(F)(F)F)cc2)CC1	JMJD2A Tudor 4.5µM, HP1b chromo inh inconclusive (no result: BAZ2B inh, L3MBTL1 block, Sfp PPTase inh, G9a inh)
CC(C)(/C=N/O)/[N+]([O-])=C/c1ccccc1	G9a inh 50µM
Cc1ccc(S(=O)(=O)c2c(O)cc(C)c(NS(=O)(=O)c3ccc(Br)cc3)c2C)cc1	none (no result: L3MBTL1 block, Sfp PPTase inh)
COCCn1c(=O)c(-c2ccc(OC)cc2)nc2cnc(Oc3ccccc3)nc21	none (no result: BAZ2B inh, L3MBTL1 block, JMJD2A Tudor, HP1b chromo inh)
CCOc1ccc(CCNC(=O)C2Cc3ccccc3N2C(=O)CC)cc1 (centres undefined)	none (no result: L3MBTL1 block, Sfp PPTase inh)
COc1cc([N+](=O)[O-])c(N2CCOCC2)c([N+](=O)[O-])c1OC	BAZ2B inh inconclusive, G9a inh inconclusive
Cc1cc(C)cc(NC(=O)CCN2C(=O)c3ccccc3Sc3ncccc32)c1	G9a inh inconclusive (no result: L3MBTL1 block, Sfp PPTase inh)
CC(=O)Nc1ccc(C(=O)CSc2nnc(-c3ccc(O)cc3)n2CC2CCCO2)cc1 (centres undefined)	JMJD2A Tudor 79µM, Sfp PPTase inh inconclusive, G9a inh 20µM
c1ccc(-c2cc(-c3ccncc3)nc3ccc4ccccc4c23)cc1	Sfp PPTase inh 56.2µM
CCn1cc(C(=O)OCC(=O)Nc2ccc(C)c(Cl)c2)c(=O)c2ccc(C)nc21	none (no result: L3MBTL1 block, Sfp PPTase inh)
CCc1ccc(NC(=O)CSC2=Nc3ccccc3C3=NC(CCC(=O)NCc4ccccc4)C(=O)N23)cc1 (centres undefined)	G9a inh inconclusive (no result: L3MBTL1 block, Sfp PPTase inh)
Oc1c(C=Nc2ccccc2)sc2ccccc12	none
CC(C)CO/N=C1/C[C@@H](O)[C@@H](O)[C@@H]2[C@@H]3C(=O)N(Cc4ccccc4)C(=O)[C@H]3CC[C@@H]12	none (no result: BAZ2B inh, L3MBTL1 block, JMJD2A Tudor, G9a inh, HP1b chromo inh)

Assay outcomes from PubChem BioAssay.
